The values below come from publication PMC10668032, “Altered binding affinity of SIX1-Q177R correlates with enhanced WNT5A and WNT pathway effector expression in Wilms tumor”.

Over roughly 33,000 sequences, “e-score” has its median near -0.05; the highest 2% begin near 0.38. What follows is part of a selection rich in the highest values, with near analogues and random picks from the rest.

This test deals with T1, SIX1-Q177R homeodomain (human, UniProt Q15475 108-198, Q177R).
T1 sequence: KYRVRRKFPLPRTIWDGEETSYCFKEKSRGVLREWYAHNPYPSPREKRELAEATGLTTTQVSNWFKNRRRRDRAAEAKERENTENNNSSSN
The experiment in a line: universal protein binding microarray; Universal all-10-mer PBM (8x60K, AMADID 030236), 300 nM GST-tagged protein, Alexa Fluor 488 anti-GST; buffer, salt, pH and temperature not stated (as in Berger); high values mean tight binding. The settings on record: protein: ivt; tags: N-terminal GST; dsDNA, one strand shown. The method, boiled down: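 After in vitro transcription/translation, GST-tagged homeodomains were quantified against a recombinant GST standard curve by anti-GST western blot. They were then placed in duplicate at 300 nM final concentration on universal 'all 10-mer' protein binding microarrays of 8×60K format.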
Regarding GTATCACA, the binding signal worked out at 0.3 ± 0.034 E-score. On to CTGAGCAC, for which the binding signal came out at 0.254 ± 0.0174 E-score. As for ACCCCGCA, the figure is 0.259 ± 0.0114 E-score. The value for GACACTAC was 0.434 ± 0.00877 E-score. CGGGGATC: the binding signal was 0.212 ± 0.00313 E-score. With GAACACGC, the binding signal is 0.393 ± 0.0119 E-score.

For the sequence GGAGGACA, the binding signal worked out at 0.246 ± 0.019 E-score. Take GCAACCCC: the binding signal was found to be 0.184 ± 0.013 E-score. The value for CTGACACC was 0.4913 ± 0.00298 E-score; that for CAAACCCC was 0.197 ± 0.0505 E-score; that for AGTTTATC was 0.208 ± 0.0174 E-score. The value for GATACCCC was 0.419 ± 0.00493 E-score; that for CCGGGTCA was 0.285 ± 0.0196 E-score. The value for CACGGCTC was 0.154 ± 0.0275 E-score; that for GGGTGGTA was 0.194 ± 0.0128 E-score.

In the case of CTGAGGTA, the binding signal amounted to 0.185 ± 0.0187 E-score.

Regarding CACCCTAG, the binding signal worked out at 0.3472 ± 0.00144 E-score. As for GGGTGCAA, the figure is 0.261 ± 0.0357 E-score. As for AACAGGGG, the figure is 0.17 ± 0.00571 E-score; as for ACACGACT, 0.411 ± 0.00971 E-score. As for AGAGTACA, the figure is 0.186 ± 0.00263 E-score; as for CGGTGTTC, 0.476 ± 0.00165 E-score; as for CCCCTCGA, 0.23 ± 0.0411 E-score. For the sequence ACCAGTGA, the binding signal worked out at 0.189 ± 0.0202 E-score. CCCACTCC: the binding signal worked out at 0.159 ± 0.0222 E-score. In the case of ACTCCTGC, the binding signal came to 0.158 ± 0.00297 E-score.

TGGACACA: the binding signal is 0.252 ± 0.0644 E-score.

Take GGGAACAC: the binding signal turned out to be 0.368 ± 0.0116 E-score. As for CACCCACA, the figure is 0.365 ± 0.00539 E-score; as for CACCGTCC, 0.276 ± 0.00535 E-score.

TAGTTACA: the binding signal is 0.249 ± 0.0533 E-score. As for CCTGACAC, the binding signal worked out at 0.452 ± 0.00834 E-score. For the sequence ACTCCGCT, the binding signal came out at 0.185 ± 0.0321 E-score. Consider GTAGACAC, for which the binding signal was determined as 0.409 ± 0.0281 E-score. The value for CGGTGCTA was 0.2 ± 0.00414 E-score. Turning to CCCGCGCA, the binding signal came to 0.176 ± 0.0199 E-score. As for AGTGTCAG, the figure is 0.4435 ± 0.00254 E-score; as for CATCAGCG, 0.153 ± 0.0322 E-score. The value for CACTTAGC was 0.179 ± 0.029 E-score; that for AGTCAGAG was 0.156 ± 0.0606 E-score. AATAACAC: the binding signal is 0.426 ± 0.0299 E-score. On to ACACTGAT, for which the binding signal worked out at 0.374 ± 0.00694 E-score.

In the case of AGTGTAAC, the binding signal came to 0.419 ± 0.0327 E-score. The value for CACGCACA was 0.262 ± 0.00327 E-score; that for GAACACCA was 0.4685 ± 0.000778 E-score; that for GGAGCACC was 0.268 ± 0.0396 E-score. As for GTCGGATA, the figure is 0.292 ± 0.00296 E-score. The value for CCCCCTCA was 0.223 ± 0.0246 E-score; that for CCACCTAC was 0.17 ± 0.0551 E-score.

Take CAAAACAC: the binding signal stood at 0.321 ± 0.0321 E-score. As for ACTCCCGA, the figure is 0.172 ± 0.0235 E-score; as for CACCTACC, 0.2673 ± 0.000516 E-score.

ACACCAGG: the binding signal stood at 0.472 ± 0.00716 E-score. AGGTGTGG: the binding signal is 0.371 ± 0.0242 E-score. As for AGCACCCA, the figure is 0.159 ± 0.0296 E-score; as for AATGGTAT, 0.227 ± 0.00525 E-score; as for CCTTGACA, 0.253 ± 0.00743 E-score. In the case of GGAGTTAA, the binding signal came out at 0.266 ± 0.0274 E-score. The value for ACCCTTTC was 0.194 ± 0.0513 E-score; that for AACCCCGG was 0.2652 ± 0.00233 E-score. CACTCCGC: the binding signal was 0.256 ± 0.00576 E-score. As for CCCGGCCC, the figure is 0.167 ± 0.00402 E-score. As for ACCCCCAA, the figure is 0.312 ± 0.0125 E-score; as for CCCGATCC, 0.2392 ± 0.00171 E-score. The value for AAACACTT was 0.252 ± 0.0426 E-score; that for CCCGCCCG was 0.233 ± 0.0272 E-score. Regarding CACCTAGC, the binding signal amounted to 0.168 ± 0.00559 E-score.

As to AACAAGGG, the binding signal came out at 0.177 ± 0.0185 E-score.

In the case of CACGACTC, the binding signal stood at 0.304 ± 0.00378 E-score. As for ATGCGGTG, the figure is 0.295 ± 0.0245 E-score. With GTATCTCA, the binding signal is 0.158 ± 0.00253 E-score. Take CTTAGGGA: the binding signal was 0.151 ± 0.0622 E-score. As for GACCACAC, the figure is 0.269 ± 0.0108 E-score.

Take GTGTTTAA: the binding signal was found to be 0.375 ± 0.015 E-score. With GGGTAACC, the binding signal stood at 0.196 ± 0.00371 E-score. For GACACCCA, the binding signal is 0.479 ± 0.00732 E-score. The value for CCGGGTAA was 0.177 ± 0.0166 E-score. With CACCGGCC, the binding signal was found to be 0.251 ± 0.0167 E-score. CCCTCCCA: the binding signal was determined as 0.176 ± 0.0422 E-score.

Turning to GTCGTGTA, the binding signal is 0.438 ± 0.00933 E-score. For CACTAAAC, the binding signal stood at 0.195 ± 0.0243 E-score. The value for GGTCCGTA was 0.189 ± 0.0444 E-score; that for CTCCCCCA was 0.176 ± 0.0255 E-score; that for GTCACGAC was 0.164 ± 0.0297 E-score. As for CAATACCC, the figure is 0.218 ± 0.00416 E-score; as for CACCATTC, 0.23 ± 0.0429 E-score.
